# This is a sample that favours compounds with a hit; in the whole collection about 2.2% have one here.
# GALK inh = qHTS Assay for Inhibitors of Human Galactokinase (GALK); P51570; AID 1868, 2009; Purified GALK, Kinase-Glo residual ATP luminescence; actives 0.007% (n = 270,000); Potency, µM (titrated, usually from 57.5 µM), for the others: at the top dose activity change, negative = inhibition, hits mostly inhibitors; note: potency is the fitted concentration of half-maximal effect; % is set by controls: 0 for no effect and ±100 for the full control effect
#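 ATP-depletion format; final 35 uM ATP, 100 uM D-galactose, 5 nM enzyme; pH 8.0 HEPES/Mg2+ buffer; 60 min RT; luminescence read 10 min after detection reagent.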
# miR-21 act = qHTS Assay for Modulators of miRNAs and/orActivators of miR-21; Potency, µM (top dose mostly 38.3 µM), for inactives: at the highest dose activity change, positive = activation, most hits filed as activators; AID 2288, 2010; HeLa miR-21 FLuc reporter, luciferase, 48 h; 340,000 tested, under 10 active;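 note: % of control where 0% means no effect; miR-21 action dims this reporter so a rising signal means less miR-21 action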
#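 Luminescence from a firefly luciferase reporter carrying a miR-21 binding site downstream, stably expressed under a CMV promoter in HeLa cells that make miR-21 endogenously, reports miRNA modulation after 48 h compound exposure up to approximately 40uM final.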
# A549 tox-1 = Nrf2 qHTS screen for inhibitors: counterscreen for cytotoxicity. A549 ARE-Fluc cells, CellTiter-Fluor viability, 18-24 h. Potency, µM (doses to about 46 µM), for inactives: top-dose activity change, negative = cytotoxicity, most hits filed as inhibitors. actives 0.16% (n = 390,000); note: potency is the fitted concentration of half-maximal effect; % is set by controls: 0 for no effect and ±100 for the full control effect
#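 A549 ARE_Fluc cells in 5% FBS OPTI-MEM were exposed to compounds in concentration-response for 18-24 h at 37 deg C. Viability was read by CellTiter-Fluor fluorescence (Ex 405/Em 525) after 30 min, before the luciferase read.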
# Nrf2 ARE act = qHTS of Nrf2 Activators; AREc32 ARE-luciferase reporter (MCF7-derived line), luminescence, 24 h; Potency, µM (top dose mostly 46.1 µM), for inactives: at the top dose activation, actives largely listed as activators; actives 0.31% (n = 410,000); AID 624171, 2012; note: potency is the fitted concentration of half-maximal effect; % of control where 0% means no effect; nearly all actives have a fitted effect of over 65% in size
#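 AREc32 cells carrying an ARE-driven firefly luciferase, 1000 cells/well in OPTI-MEM with 5% FBS, dosed after overnight attachment and incubated 24 hr at 37 deg C. Steady-Glo luminescence read after 30 min at RT.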
# PI4K2A inh = qHTS for small molecular inhibitors of PI4K2A; actives 0.13% (n = 420,000); purified PI4K2A, ADP-Glo luminescence, 1 h; active compounds read low; activity change, negative = inhibition, % at 76.9 µM; AID 1346378, 2018; in the data active = activity change below about -50%; inconclusive = mostly about -30% to -49%;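 note: -100% = wells without enzyme as full effect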
#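 Compounds are screened against recombinant PI4K2A using PI as substrate and ATP, the latter dispensed at 300 microM. Reactions run one hour at ambient temperature before ADP-Glo detection; full inhibition defined by wells lacking enzyme.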
# Nrf2 inh = Nrf2 qHTS screen for inhibitors. A549 ARE-Fluc reporter, luciferase luminescence, 18-24 h. Potency, µM (series often up to 46 µM), for the others: at the highest dose activity change, negative = inhibition, most hits filed as inhibitors. actives 2.1% (n = 360,000). AID 504444, 2011; note: potency is the fitted concentration of half-maximal effect; % is set by controls: 0 for no effect and ±100 for the full control effect; nearly all actives have a fitted effect of over 60% in size
#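 A549 ARE_Fluc cells, 5000/well, 5% FBS OPTI-MEM; compounds in dose-response, 18-24 h at 37 °C/5% CO2; CellTiter-Fluor viability read (Ex 405/Em 525), then BugLite luciferase luminescence = Nrf2 activity.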
# FLuc enzyme inh = Nrf2 qHTS screen for inhibitors: Purified Fluc Biochemical Counterscreen for Hit Validation; shares compounds with Nrf2 inh; purified firefly luciferase, luminescence inhibition; actives 4% (n = 1,400); Potency, µM (series often up to 57.5 µM), inactives show at the top dose activity change, negative = inhibition, most hits filed as inhibitors; note: potency is the fitted concentration of half-maximal effect; % is set by controls: 0 for no effect and ±100 for the full control effect; nearly all actives have a fitted effect of over 65% in size
# Target sequence (P08659 whole entry, looked up): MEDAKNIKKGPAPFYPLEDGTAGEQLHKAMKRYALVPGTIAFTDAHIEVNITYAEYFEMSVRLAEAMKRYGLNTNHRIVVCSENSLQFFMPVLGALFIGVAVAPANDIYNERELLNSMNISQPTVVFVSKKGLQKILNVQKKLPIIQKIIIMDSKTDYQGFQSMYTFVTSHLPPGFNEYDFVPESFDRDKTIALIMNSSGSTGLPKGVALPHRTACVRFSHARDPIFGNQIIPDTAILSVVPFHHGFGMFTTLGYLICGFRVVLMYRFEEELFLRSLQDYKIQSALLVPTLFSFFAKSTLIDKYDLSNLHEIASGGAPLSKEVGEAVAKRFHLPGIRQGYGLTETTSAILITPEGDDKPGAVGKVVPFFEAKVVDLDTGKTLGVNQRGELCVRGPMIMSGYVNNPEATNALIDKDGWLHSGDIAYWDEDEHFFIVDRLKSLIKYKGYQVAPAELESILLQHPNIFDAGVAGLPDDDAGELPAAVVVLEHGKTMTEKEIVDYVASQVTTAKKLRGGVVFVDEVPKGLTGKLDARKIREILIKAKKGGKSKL
# A549 tox-2 = Nrf2 qHTS screen for inhibitors: A549 ARE-Fluc Cytotoxicity Counterscreen for Hit Validation | Potency, µM (top dose mostly 46.1 µM), for the others: top-dose activity change, negative = cytotoxicity, usual class: inhibitors | A549 ARE-Fluc cells, cytotoxicity counterscreen | shares compounds with Nrf2 inh | actives 2% (n = 1,400);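 note: potency is the fitted concentration of half-maximal effect; cells exposed to compounds for 18 to 24 hours; % is set by controls: 0 for no effect and ±100 for the full control effect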
# Nrf2 ARE inh = Nrf2 qHTS screen for inhibitors: Nrf2 A549 ARE-Fluc Confirmation Assay for Hit Validation; actives 74% (n = 1,400); Potency, µM (top dose mostly 46.1 µM), inactives show at the highest dose activity change, negative = inhibition, hits mostly inhibitors; A549 ARE-firefly luciferase reporter, luminescence; AID 720524, 2013; shares compounds with Nrf2 inh; note: potency is the fitted concentration of half-maximal effect; % is set by controls: 0 for no effect and ±100 for the full control effect; nearly all actives have a fitted effect of over 65% in size
# Active calls of the source: *; ? = inconclusive; . = no result given. Unless noted, calls come from the whole dose curve; as a rule, active = well fitted curve in the direction sought with a large enough effect; inconclusive = small, poorly fitted or top-dose-only effect, or another doubt; inactive = no such curve, though single readings can be large; an effect the other way counts as inactive or inconclusive.
SMILES,GALK inh,miR-21 act,A549 tox-1,Nrf2 ARE act,PI4K2A inh,Nrf2 inh,FLuc enzyme inh,A549 tox-2,Nrf2 ARE inh
Nc1ccc(-c2cc3ccccc3oc2=O)cc1,-1%,29%,-1%,-2%,7,1.3µM*,8.5µM*,-1%,1.5µM*
Cc1ccc(S(=O)(=O)Nc2ccc(C(=O)N3CCCC3)cc2)cc1,-2%,-10%,-1%,0%,0,0%,.,.,.
COc1ccc(N2CCN(c3ncnc4onc(C)c34)CC2)cc1,.,16%,5%,-1%,-2,9.2µM*,3%,-2%,7.3µM*
Cc1cc2c(s1)c1cnn(Cc3cc(F)c(F)c(F)c3)c(=O)c1n2C,.,.,-13%,.,.,12%,.,.,.
C[C@]12CCC(=O)C=C1CC[C@@H]1[C@@H]2[C@@H](O)C[C@@]2(C)[C@H]1CC[C@]2(O)C(=O)COC(=O)CCC(=O)O,-2%,-28%,-9%,0%,-4,0.33µM*,2%,-5%,0.29µM*
CCC(CC)C(=O)OCC(=O)C1(O)CCC2C3CCC4=CC(=O)CCC4(C)C3C(O)CC21C (stereo unspecified),.,.,-5%,0%,2,0.33µM*,3%,-11%,0.1µM*
CC(C)N=C(N)/N=C(\N)Nc1ccc(Cl)cc1,.,.,.,.,0,.,.,.,.
CCCCn1c(SCC(=O)Nc2nnc(C(C)C)s2)nc2c1c(=O)n(C)c(=O)n2C,-4%,1%,?,-1%,-2,7.3µM*,1%,-18%,16µM*
COc1ccc(C)cc1NC(=O)C1CCC(CNS(=O)(=O)c2ccc3c(c2)CCCC(=O)N3)CC1 (stereo unspecified),.,28%,?,1%,-4,7.3µM*,1%,1%,7.3µM*
CSc1cc2c(s1)c1cnn(Cc3cccc(O)c3)c(=O)c1n2C,.,.,-20%,.,.,?,.,.,.
COC(=O)CCn1nnc(-c2ccc(C(C)C)cc2)n1,0%,26%,-1%,-2%,9,0.52µM*,11µM*,-1%,0.58µM*
CC1CCN(c2c(NCc3ccc(C(=O)N4c5ccccc5CC4C)cc3)c(=O)c2=O)CC1 (stereo unspecified),-1%,-4%,-19%,3%,-2,9.2µM*,-24%,-21%,2.1µM*
CSc1ccc(CCNc2ncnc3onc(-c4ccc(Cl)cc4)c23)cc1,.,26%,3%,0%,-2,9.2µM*,2%,-3%,?
CCCn1c(SCC(=O)Nc2nnc(CC)s2)nc2c1c(=O)n(C)c(=O)n2C,-7%,-6%,.,.,.,.,.,.,.
CC(=O)OCC(=O)C1(O)CCC2C3CC(F)C4=CC(=O)CCC4(C)C3C(O)CC21C (stereo unspecified),.,.,-5%,0%,0,0.065µM*,1%,-12%,0.018µM*
O=C(Cn1ncc2c3ccccc3n(Cc3ccccc3)c2c1=O)N1CCN(c2ccccn2)CC1,.,9%,11%,-1%,1,-2%,.,.,.
CCC(=O)Nc1ccc(N2CCN(C(=O)c3cccs3)CC2)cc1,2%,-2%,26%,0%,2,11%,.,.,.
Cc1sc2ncnc(NC3CCN(Cc4ccccc4)CC3)c2c1C,1%,15%,?,3%,5,4.6µM*,2%,-14%,5.8µM*
Fc1ccc(Cn2ccc3ccc(-c4ccc5ccn(Cc6ccc(F)cc6)c5c4)cc32)cc1,.,.,.,.,5,.,.,.,.
C=CCCC(=O)N[C@H]1CC[C@@]23CCCN2C(=O)CCC[C@H]3[C@H]1CCC,.,.,.,.,-4,.,.,.,.
CC(=O)c1ccc(S(=O)(=O)N2CCN(CCOc3ccc(Br)cc3)CC2)cc1,.,.,?,1%,2,4.1µM*,0%,-8%,5.8µM*
COc1ccc(OC(C)c2nc3ccccc3[nH]2)cc1 (stereo unspecified),.,28%,-19%,5%,1,9.2µM*,-29%,15%,-19%
CC(C)CNc1nc(C#N)nc(Nc2ccccc2)n1,.,.,-15%,.,.,?,.,.,.
C[C@H]1C2CC(OC(=O)NCCCc3ccccc3)C(C2)[C@H]2CCCCN21 (stereo partly specified),.,.,.,.,-4,.,.,.,.
O=C(NCc1ccccc1)OCCCN1C(=O)CCC12CCCCC2,.,.,.,.,3,.,.,.,.
NC(=O)CSc1nnc(Cn2cnc3ccccc32)o1,1%,3%,8%,0%,-1,-14%,.,.,.
CCCCNC(=S)NCCCN(Cc1ccc(Cl)c(Cl)c1)c1ccc(Br)cn1,.,.,-16%,.,.,?,.,.,.
CCCC(=O)O[C@]1(C(=O)CO)CC[C@H]2[C@@H]3CCC4=CC(=O)CC[C@]4(C)[C@H]3[C@@H](O)C[C@@]21C,0%,-37%,-3%,-1%,-9,0.023µM*,1%,-8%,0.015µM*
FC(F)(F)c1cccc(Nc2nc3nonc3nc2Nc2ccc(Cl)cc2)c1,.,?,2.9µM*,-3%,-2,0.58µM*,?,4.6µM*,1µM*
